Only some compounds are listed: those with a hit (about 11% of all), similar ones and a draw of the others.
VDR inh: Inhibitors of the vitamin D receptor (VDR): qHTS; Vitamin D3 receptor (Homo sapiens), P11473; VDR-SRC2-3 peptide fluorescence polarization, 2 h; Potency, µM, for inactives: max response, negative = inhibition, most hits filed as inhibitors; actives 0.93% (n = 400,000); note: % is set by controls: 0 for no effect and ±100 for the full control effect
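Fluorescence polarization assay of small-molecule disruption of VDR binding to coregulator peptide SRC2-3. Compounds and controls pin-transferred, then read after 2 h incubation at ambient room temperature.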
G9a block: qHTS Assay for Inhibitors of Histone Lysine Methyltransferase G9a; Histone-lysine N-methyltransferase EHMT2 (Homo sapiens), Q96KQ7; G9a H3K9 monomethylation, AlphaScreen, 2 h; Potency, µM (titrated, usually from 102 µM), inactives show at the top dose activity, negative = inhibition, most hits filed as inhibitors; actives 8.8% (n = 350,000); note: % is set by controls: 0 for no effect and ±100 for the full control effect; nearly all actives have a fitted effect of over 75% in size
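AlphaScreen read-out: biotin-H3K9 peptide (500 nM) methylation by 20 nM enzyme with 20 uM SAM, 2 h at room temperature after 15 min compound preincubation; anti-monomethyl H3K9 antibody plus donor/acceptor beads, 10 min dark.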
BAZ2B block: qHTS Assay for Inhibitors of BAZ2B. actives 4.4% (n = 360,000). Potency, µM (doses to about 114 µM), inactives show at the top dose activity change, negative = inhibition, hits mostly inhibitors. AID 504333, 2011. AlphaScreen BAZ2B-H3K14Ac peptide displacement. Bromodomain adjacent to zinc finger domain protein 2B (Homo sapiens), Q9UIF8; note: % is set by controls: 0 for no effect and ±100 for the full control effect; nearly all actives have a fitted effect of over 60% in size
Target sequence (Q9UIF8 whole entry, looked up, the tested form may be a part): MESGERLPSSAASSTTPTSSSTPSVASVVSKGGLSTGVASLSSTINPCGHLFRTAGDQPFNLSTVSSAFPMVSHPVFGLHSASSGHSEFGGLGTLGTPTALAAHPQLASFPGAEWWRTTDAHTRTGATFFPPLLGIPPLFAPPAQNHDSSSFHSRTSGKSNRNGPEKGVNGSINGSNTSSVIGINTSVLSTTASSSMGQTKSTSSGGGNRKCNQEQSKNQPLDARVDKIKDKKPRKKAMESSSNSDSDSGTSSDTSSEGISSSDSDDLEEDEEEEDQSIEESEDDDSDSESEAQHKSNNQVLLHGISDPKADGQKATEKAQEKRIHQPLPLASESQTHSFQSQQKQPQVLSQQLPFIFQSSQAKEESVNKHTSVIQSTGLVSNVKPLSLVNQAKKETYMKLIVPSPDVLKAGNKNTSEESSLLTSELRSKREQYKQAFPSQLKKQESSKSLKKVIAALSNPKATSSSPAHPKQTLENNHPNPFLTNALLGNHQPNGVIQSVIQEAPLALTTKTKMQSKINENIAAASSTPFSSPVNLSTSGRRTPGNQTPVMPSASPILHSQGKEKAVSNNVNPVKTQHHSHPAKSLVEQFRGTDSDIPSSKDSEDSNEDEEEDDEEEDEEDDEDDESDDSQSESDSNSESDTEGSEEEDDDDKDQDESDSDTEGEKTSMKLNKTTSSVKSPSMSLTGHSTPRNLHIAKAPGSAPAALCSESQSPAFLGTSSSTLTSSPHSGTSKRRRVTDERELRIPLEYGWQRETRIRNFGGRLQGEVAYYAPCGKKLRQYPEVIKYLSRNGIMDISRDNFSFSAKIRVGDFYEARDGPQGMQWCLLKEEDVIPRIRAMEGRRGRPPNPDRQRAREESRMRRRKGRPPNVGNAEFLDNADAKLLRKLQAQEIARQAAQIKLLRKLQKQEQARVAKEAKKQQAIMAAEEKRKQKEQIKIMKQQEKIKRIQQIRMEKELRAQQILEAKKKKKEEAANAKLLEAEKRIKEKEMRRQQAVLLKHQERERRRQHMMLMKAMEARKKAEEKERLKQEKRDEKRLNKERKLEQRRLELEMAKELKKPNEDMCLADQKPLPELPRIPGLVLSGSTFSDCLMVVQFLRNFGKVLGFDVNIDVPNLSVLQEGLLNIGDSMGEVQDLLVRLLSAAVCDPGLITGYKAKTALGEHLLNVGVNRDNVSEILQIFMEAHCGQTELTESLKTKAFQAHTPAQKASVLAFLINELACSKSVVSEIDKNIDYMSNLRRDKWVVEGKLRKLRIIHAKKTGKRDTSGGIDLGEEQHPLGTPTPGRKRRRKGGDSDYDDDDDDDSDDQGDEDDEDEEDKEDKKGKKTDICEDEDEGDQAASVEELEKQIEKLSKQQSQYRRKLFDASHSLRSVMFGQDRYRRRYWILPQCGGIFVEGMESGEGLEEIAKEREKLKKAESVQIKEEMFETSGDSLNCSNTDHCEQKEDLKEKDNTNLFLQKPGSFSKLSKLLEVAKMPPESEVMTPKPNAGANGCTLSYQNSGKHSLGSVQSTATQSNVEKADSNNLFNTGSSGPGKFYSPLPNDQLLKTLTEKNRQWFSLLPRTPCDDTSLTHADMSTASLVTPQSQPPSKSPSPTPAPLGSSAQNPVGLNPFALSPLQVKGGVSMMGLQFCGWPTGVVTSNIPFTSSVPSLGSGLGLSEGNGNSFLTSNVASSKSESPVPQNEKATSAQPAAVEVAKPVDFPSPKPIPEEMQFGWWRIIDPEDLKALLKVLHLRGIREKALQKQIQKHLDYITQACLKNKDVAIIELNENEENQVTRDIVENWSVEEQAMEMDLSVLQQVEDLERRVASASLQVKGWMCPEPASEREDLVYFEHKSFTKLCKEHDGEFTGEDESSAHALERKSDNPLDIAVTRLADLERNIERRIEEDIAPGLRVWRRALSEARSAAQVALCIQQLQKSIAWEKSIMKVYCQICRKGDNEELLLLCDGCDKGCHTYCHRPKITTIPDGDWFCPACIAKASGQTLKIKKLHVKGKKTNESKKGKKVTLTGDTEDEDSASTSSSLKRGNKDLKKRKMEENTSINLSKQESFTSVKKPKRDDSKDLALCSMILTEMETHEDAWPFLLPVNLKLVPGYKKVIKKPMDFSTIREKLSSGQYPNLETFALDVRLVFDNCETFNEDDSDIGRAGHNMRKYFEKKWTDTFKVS
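AlphaScreen displacement: compounds (up to 110uM) incubated 30 min at room temperature with a preformed 50 nM BAZ2B/50 nM biotinylated H3K14Ac peptide complex in PBS pH 7.4 with Tween-20. Donor and acceptor beads at 10 ug/mL final added, 20 min light-protected before reading.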
PLK1 PBD inh: qHTS for Inhibitors of PLK1-PDB (polo-like kinase 1 - polo-box domain): Primary Screen; Plk1 PBD binding of FITC phosphopeptide, fluorescence polarization; actives 2.8% (n = 360,000); AID 720504, 2013; Serine/threonine-protein kinase PLK1 (Homo sapiens), P53350; Potency, µM, without a hit: max response, negative = inhibition, hits mostly inhibitors; note: series mostly up to about 57 µM; % is set by controls: 0 for no effect and ±100 for the full control effect; nearly all actives have a fitted effect of over 65% in size
JMJD2A Tudor: qHTS Assay for Inhibitors of JMJD2A-Tudor Domain | Lysine-specific demethylase 4A (Homo sapiens), O75164 | AlphaScreen JMJD2A-Tudor / H3K4me3 peptide binding | Potency, µM (highest dose often 114 µM), for inactives: at the top dose activity change, negative = inhibition, hits mostly inhibitors | actives 4.4% (n = 390,000) | AID 504339, 2011; note: % is set by controls: 0 for no effect and ±100 for the full control effect; nearly all actives have a fitted effect of over 50% in size
HP1b chromo inh: HTS for Inhibitors of HP1-beta Chromodomain Interactions with Methylated Histone Tails | AlphaScreen HP1-beta / biotin-H3K9me3 peptide binding | Potency, µM (series often up to 114 µM), inactives show at the highest dose activity change, negative = inhibition, hits mostly inhibitors | AID 540317, 2011 | actives 0.56% (n = 390,000); note: nearly all actives have a fitted effect of over 70% in size
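Compound inhibition of the preformed complex between 50 nM HP1-beta and 50 nM biotinylated H3K9me3 peptide was read by AlphaScreen. Buffer was PBS pH 7.4 with 0.01% Tween-20. Incubations ran 30 min at room temperature, with 10 ug/mL donor/acceptor beads.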
Numbers without * were called inactive; ? = inconclusive; / = no result given; [ ] = remark or other dose. Calls come from the whole dose curve; as a rule, active = well fitted curve in the direction sought with a large enough effect; inconclusive = small, poorly fitted or top-dose-only effect, or another doubt; inactive = no such curve, though single readings can be large; an effect the other way counts as inactive or inconclusive. Potency is the fitted concentration of half-maximal effect.

SMILES | VDR inh | G9a block | BAZ2B block | PLK1 PBD inh | JMJD2A Tudor | HP1b chromo inh
S=C(Nc1ccccc1)Nn1cnnc1 | -17% | 1.4µM* | ? | 19µM* | -26% | -19%
Cc1oc2c(O)c(O)ccc2c(=O)c1-c1ccc(Cl)cc1 | -18% | 5µM* | ? | -14% | -29% | 17%
CCN1CCN(C(=O)c2cc(-c3ccc(Cl)s3)nc3ccccc23)CC1 | 1% | / | -12% | -3% | -13% | 35%
Cc1ccc(S(=O)(=O)NN2Cc3ccccc3C2=N)cc1 | -11% | 16µM* | / | -7% | -12% | 35%
C[C@@H](NC(=O)[C@@H]1Cc2ccccc2CN1)C(=O)NC1CCCCC1 | 5% | ? | -20% | -9% | -9% | 20%
COc1cc(OC)c(N(C)C(=O)Nc2cn(CC(C)C)c(=O)c3ccccc23)cc1Cl | 0% | -6%[59 µM] | 5%[57.1 µM] | / | -13% | 17%
COc1ccc(CN2CCNC(=O)C2CC(=O)NC2CCCC2)cc1OC (stereo unspecified) | -20% | 71µM* | -31% | -15% | ? | 4%
CCC(Sc1nc(-c2ccccc2)c(-c2ccccc2)[nH]1)C(=O)O (stereo unspecified) | -15% | 50µM* | -21% | -15% | -27% | 8%
COC(=O)c1ccccc1-c1ccc(/C=N/NC(N)=O)o1 | -16% | ? | -15% | 9% | -3% | 15%
O=C(Nc1ccc2c(c1)Cc1ccccc1-2)c1ccco1 | 6% | -25% | -1% | -2% | -1% | 29%
Cc1ccc(/C(O)=C2\C(=O)C(=O)N(c3cc(C)on3)C2c2cccc(Br)c2)cc1 (stereo unspecified) | -5% | 26%[59 µM] | 21% | -13% | -18% | 8%
Cc1nc2c(C(=O)N3CCOCC3)cnn2c(C)c1Cc1cccc(Cl)c1 | / | 50µM* | -22% | / | / | /
COc1ccc(CNCc2cccc3ccccc23)cc1 | -11% | / | ? | 2% | 18µM* | ?
C[C@H]([C@@H](N)C(=O)N[C@@H](C(=O)O)[C@@H]1O[C@H](n2ccc(=O)[nH]c2=O)[C@@H](O)[C@H]1O)[C@@H](O)c1ccc(O)cn1 | 2% | 3.2µM* | ? | -7% | -27% | 26%
C=CCN1C(=O)N/C(=C/c2ccc(C)o2)C1=O | -27% | ? | -1% | ? | -18% | -8%
CC(=O)c1cccc(NC(=O)C(C)OC(=O)c2ccc(S(C)(=O)=O)c([N+](=O)[O-])c2)c1 (stereo unspecified) | ? | / | / | / | -13% | 32%
Cc1nn(C(=O)c2ccco2)c(C)c1Br | 3% | 20% | 10% | -5% | 0% | 41%
C=CCNC(=O)C(=O)NCCCN1CCOCC1 | 9% | / | -10% | 1% | 7% | 56%
CCCn1c(SC(C(=O)Nc2cccc(OC)c2)c2ccccc2)nc2ccccc2c1=O (stereo unspecified) | 4% | 18%[59 µM] | -1% | 1% | -1% | 24%
CC1CCN(CCCCOc2ccccc2F)CC1 | ? | -15% | 50µM* | 30µM* | 10µM* | 1%
COc1ccc(NC(=O)C(=O)NCCc2csc3nc(-c4ccccc4C)nn23)cc1 | -2% | 2%[59 µM] | 3% | / | -19% | 15%
O=C(O)COc1cccc2c1CCC=C2CCO/N=C(\c1ccccc1)c1cccnc1 | 50µM* | / | / | / | / | /
COc1ccc(OC)c(C2C(C(=O)c3cccs3)=C(O)C(=O)N2CCN2CCOCC2)c1 (stereo unspecified) | -10% | 45µM* | 20% | -11% | 0% | 25%

Compound activity deposited in PubChem by National Center for Advancing Translational Sciences (NCATS).
